Screening results: PubChem, National Center for Advancing Translational Sciences (NCATS)
SARS PLP yeast: qHTS of Yeast-based Assay for SARS-CoV PLP | 330,000 compounds, 0.19% hits | Potency, µM (doses to about 32.9 µM), actives largely listed as activators | AID 485353, 2010 | S. cerevisiae expressing SARS-CoV PLpro, growth rescue; note: nearly all actives have a fitted effect of over 55% in size
Shiga inhibitor: A qHTS for Small Molecule Inhibitors of Shiga Toxin; inhibition, % at 38.7 µM; AID 2315, 2010; Vero cells, Shiga toxin protein synthesis inhibition reporter; 290,000 compounds, 9.2% hits; in the data active = inhibition mostly above about 28%, no sharp cut-off; inactive = mostly below about 43%
Pf growth 48h: Primary qHTS for delayed death inhibitors of the malarial parasite plastid, 48 hour incubation. P. falciparum luciferase growth in erythrocytes, 48 h. Potency, µM (series often up to 28.7 µM), most hits filed as inhibitors. 310,000 compounds, 5.9% hits. AID 504832, 2011; active = well fitted inhibition curve with a large enough effect; inconclusive = small, poorly fitted or top-dose-only effect, or another doubt; inactive = no such curve, though single readings can be large or run the other way
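Growth was read as firefly luciferase luminescence after a 48 h, 37 C, 5% CO2 exposure of compounds to reporter-bearing P. falciparum cultures (0.1% parasitemia, 2% hematocrit final) in Albumax-supplemented RPMI 1640.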
CHX counter: Cycloheximide Counterscreen for Small Molecule Inhibitors of Shiga Toxin. cell reporter, cycloheximide protein synthesis inhibition counterscreen. 300,000 compounds, 12% hits. max response, %. AID 2314, 2010; in the data active = max response mostly above about 13%, no sharp cut-off; inactive = mostly below about 14%; note: read at 38.3 µM for the half of the compounds with a filed dose
NS1 function inh: qHTS Assay for Inhibitors of Influenza NS1 Protein Function; 270,000 compounds, 0.4% hits; Potency, µM (series often up to 46.1 µM); note: actives are rising curves; nearly all actives have a fitted effect of over 50% in size
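S. cerevisiae expressing influenza A NS1, grown in glucose, washed, then diluted 1:100 into pH 6.0 -URA galactose medium with 23 nl compound. Growth recovery read as OD600; NS1-free strain serves as control.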
Pf growth 96h: Primary qHTS for delayed death inhibitors of the malarial parasite plastid, 96 hour incubation | P. falciparum luciferase reporter growth, 96 h | Potency, µM (highest dose often 28.7 µM), hits mostly inhibitors | 320,000 compounds, 6.9% hits; active = well fitted inhibition curve with a large enough effect; inconclusive = small, poorly fitted or top-dose-only effect, or another doubt; inactive = no such curve, though single readings can be large or run the other way
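P. falciparum expressing integrated firefly luciferase, in erythrocytes at 2% hematocrit, 0.05% parasitemia, incubated with compounds 96 h at 37 C, 5% CO2. Growth inhibition read as loss of luminescence; two-generation exposure targets delayed-death apicoplast inhibitors.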
Large screens that a line does not name were inactive. This is a sample that favours compounds with a hit; in the whole collection about 21% have one here. Unless noted, calls come from the whole dose curve.

COc1ccc(NC(=S)NNC(=S)Nc2cccc(C(F)(F)F)c2)cc1	Pf growth 48h inconclusive, Pf growth 96h inconclusive
CCn1c(=O)cc(SCC(=O)N2CCN(C)CC2)c2ccccc21	Pf growth 96h 0.066µM (no result: Pf growth 48h)
O=C(CSc1ccc(-c2ccc(F)cc2)nn1)N1CCCCC1	Shiga inhibitor 49.1
NCCSS(=O)(=O)CCN	none (no result: SARS PLP yeast, Shiga inhibitor, Pf growth 48h, CHX counter, Pf growth 96h)
Cc1ccc2nc(SCC(=O)Nc3cccnc3Cl)[nH]c2c1	none (no result: Shiga inhibitor, CHX counter, NS1 function inh)
CC(=O)c1ccc(N2CCCCC2)c(F)c1	CHX counter 15.8
COc1cccc(/C=N/Nc2nn3cnnc3c3ccccc23)c1O	Pf growth 48h inconclusive, Pf growth 96h 0.33µM
Cc1noc(C)c1CSc1nc2sc(C)c(C)c2c(=O)n1-c1ccccc1	Pf growth 48h inconclusive (no result: Pf growth 96h)
CC(=O)[C@H]1CC[C@H]2[C@@H]3C=CC4=CC(=O)CC[C@@]4(C)[C@@H]3CC[C@]12C	Pf growth 48h inconclusive (no result: SARS PLP yeast, Shiga inhibitor, CHX counter, NS1 function inh)
CN(C)S(=O)(=O)c1cc(C(=O)NCCCn2ccc3ccccc32)ccc1Cl	Pf growth 96h 4.1µM (no result: Pf growth 48h)
O=C(/C=C/c1ccco1)Nc1ccc(Cl)c(S(=O)(=O)N2CCOCC2)c1	Shiga inhibitor 74, Pf growth 48h inconclusive, CHX counter 20
O=C(COc1ccc([N+](=O)[O-])cc1)NCCc1nc2ccccc2[nH]1	none
CCCCOC(=O)c1ccc(NC(=O)CN2C(=O)NC3(CCCCCC3)C2=O)cc1	Pf growth 48h inconclusive, Pf growth 96h inconclusive (no result: Shiga inhibitor, CHX counter, NS1 function inh)
CCN(CC)c1ccc(C(=O)OCC(=O)Nc2ccc3[nH]c(=O)[nH]c3c2)cc1	none
C[C@@]12CC[C@H]3[C@H](CCC4=CC(=O)CC[C@H]43)[C@H]1CC[C@H]2OC1(O)C(=O)c2ccccc2C1=O	none (no result: SARS PLP yeast, Shiga inhibitor, Pf growth 48h, CHX counter, Pf growth 96h)
CCc1cccc(CC)c1N(COC)C(=O)Cn1cnc2ccccc21	none
CC(=O)OC1OCCOC1NC(=S)Nc1cccc(C(F)(F)F)c1 (centres undefined)	Shiga inhibitor 66, CHX counter 19 (no result: NS1 function inh)
CCOC(=O)CSc1ccc(C(=O)NCCCN2CCOCC2)cc1[N+](=O)[O-]	Pf growth 96h inconclusive
Cc1ccc(-c2nc(NC(=O)c3ccc(S(=O)(=O)N(CCC#N)CCC#N)cc3)sc2-c2ccccc2)cc1	Pf growth 96h 12µM
S=C1NC(c2ccccc2)=NCN1c1ccc(Cl)cc1	CHX counter 27, Pf growth 96h inconclusive (no result: Pf growth 48h)
Cc1nonc1CN(C)C(=O)CC1C(=O)NCCN1Cc1ccccc1C(F)(F)F (centres undefined)	none
COc1ccc2nc(NC(=S)NC(=O)c3ccco3)sc2c1	Shiga inhibitor 127, CHX counter 34 (no result: NS1 function inh)
CC(C)C1NC(C(=O)O)Cc2c1[nH]c1ccccc21 (centres undefined)	none
N#Cc1ccc(OCC(=O)N/N=C(\CCC(=O)O)c2cccs2)cc1	none (no result: NS1 function inh)
CCOC(=O)c1ccc(NC(=O)CN2C(=O)CSC2=O)cc1	CHX counter 23 (no result: Pf growth 96h)
CN(C)CCCNCC(=O)Nc1ccc(Cl)cc1C(=O)c1ccccc1	Pf growth 48h 3.7µM
CCn1c(CNC(=O)C23CC4CC(CC(C4)C2)C3)nnc1SCC(=O)Nc1nnc(C)s1	Pf growth 96h 7.4µM (no result: Pf growth 48h)
O=C(NCc1ccco1)c1ccc(N2CCOCC2)c([N+](=O)[O-])c1	Pf growth 96h inconclusive
O=C(Cc1ccccc1)N1CCc2[nH]nc(-c3ccccc3)c2C1	none
CCOC(=O)N/N=C(\CCC(=O)O)c1cccs1	Shiga inhibitor 35, CHX counter 17
O=C(NCCCn1ccnc1)C1c2ccccc2Oc2ccccc21	Pf growth 96h 10µM
Cc1ccc(/C=N/NC(=O)c2cccc(NC(=O)c3ccccc3Cl)c2)o1	Pf growth 96h 1.2µM
COc1ccc(-c2nc(CS(=O)(=O)CC(=O)NC3CCC(C)CC3)c(C)o2)cc1 (centres undefined)	SARS PLP yeast inconclusive
COc1cccc(-c2cc(C(=O)N3CCc4ccccc4C3)no2)c1	CHX counter 17
CCOC(=O)[C@H]1[C@H]2COc3ccc(OC)cc3[C@@H]2N2C(=O)c3cc(OC)c(OC)cc3NC(=O)[C@@]12C	Pf growth 48h 12µM, Pf growth 96h inconclusive (no result: Shiga inhibitor, CHX counter, NS1 function inh)
COc1ccccc1C(CNC(=O)c1cc(S(=O)(=O)N2CCOCC2)ccc1C)N1CCCC1 (centres undefined)	Pf growth 48h inconclusive, Pf growth 96h inconclusive (no result: Shiga inhibitor, CHX counter, NS1 function inh)
O=C(Cc1ccc(Cl)cc1)NNC(=O)c1ccco1	Pf growth 96h inconclusive
